This test deals with NanoLuc luciferase (NLuc). The test is described as follows: residual bioluminescent signal relative to negative control without GSH; higher = less interference (more residual luciferase signal). The note with it: screening conditions buffer. On the procedure: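 Selected metal salts at 3-4 concentrations tested on purified FLuc, NLuc or RLuc in screening buffer with 0, 0.2 or 2 mM glutathione added; 10 min enzyme pre-incubation at RT, luminescence 10 min after substrate. Signal normalised to negative control without GSH (% N_VALUE); triplicate wells.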

[1] abbreviates: metal salt concentration 1 mM, glutathione 0 mM.
[2] abbreviates: metal salt concentration 1 mM, glutathione 0.2 mM.
[3] abbreviates: metal salt concentration 1 mM, glutathione 2 mM.

The text below walks through data of the supplement of paper PMC11628255, “Interference of metal ions on the bioluminescent signal of firefly, Renilla, and NanoLuc luciferases in high-throughput screening assays” (Frontiers in Chemistry, 2024).

Structures are written as SMILES. ± gives the standard deviation of the averaged measurements.

In the case of `[Cl][Fe]([Cl])[Cl]` [iron(III) chloride], the residual bioluminescent signal (metal salt concentration 0.01 mM, glutathione 0 mM) stood at 95.59 ± 0.8%; the residual bioluminescent signal (metal salt concentration 0.01 mM, glutathione 0.2 mM) came out at 101 ± 6.7%; the residual bioluminescent signal (metal salt concentration 0.01 mM, glutathione 2 mM) was found to be 82.7 ± 2.5%; the residual bioluminescent signal (metal salt concentration 0.816 mM, glutathione 0 mM) was 60.2 ± 3.4%; the residual bioluminescent signal (metal salt concentration 0.816 mM, glutathione 0.2 mM) was 69.1 ± 0.65%; the residual bioluminescent signal (metal salt concentration 0.816 mM, glutathione 2 mM) was 28.9 ± 1.5%. Besides, the residual bioluminescent signal by setting is: under setting [1], 54.3 ± 4.4%; under setting [2], 55.5 ± 7.2%; under setting [3], 44.4 ± 35%; (metal salt concentration 2.5 mM, glutathione 0 mM) 4.41 ± 1.8%; (metal salt concentration 2.5 mM, glutathione 0.2 mM) 7.61 ± 0.73%; (metal salt concentration 2.5 mM, glutathione 2 mM) 1.69 ± 0.99%.

For `[Cl][Fe][Cl]` [iron(II) chloride], the residual bioluminescent signal runs as follows: (metal salt concentration 0.05 mM, glutathione 0 mM) 94.3 ± 1.3%; (metal salt concentration 0.05 mM, glutathione 0.2 mM) 100 ± 3.5%; (metal salt concentration 0.05 mM, glutathione 2 mM) 82.2 ± 1.7%; (metal salt concentration 0.88 mM, glutathione 0 mM) 47.8 ± 5.5%; (metal salt concentration 0.88 mM, glutathione 0.2 mM) 49.4 ± 1.8%; (metal salt concentration 0.88 mM, glutathione 2 mM) 34.8 ± 2.7%. The residual bioluminescent signal by setting is: under setting [1], 38.2 ± 3.3%; under setting [2], 47.6 ± 1.5%; under setting [3], 30.5 ± 2.4%; (metal salt concentration 5 mM, glutathione 0 mM) 1.69 ± 0.79%; (metal salt concentration 5 mM, glutathione 0.2 mM) 2.48 ± 0.68%; (metal salt concentration 5 mM, glutathione 2 mM) 7.22 ± 0.76%.
